From the OligoGym collection

Target: PRSS57
Experiment: pooled miR-30 sensor sort-seq; sequence = guide strand
Conditions: shRNA
Further: reference of the scale not given here.

Row | Sequence | sensor-assay potency score (higher = more potent)
1 | ACACCTGCGTGTACACGTCGGG | -0.753
2 | TGTGGTGAGAGCATCGATGCCA | 0.623
3 | TCGGACCTTGGCCTCCATCAGT | -1.55
4 | TCTCTGTGGCTGAAGCAGTGGG | -1.07
5 | TCGATGCCAAACACCTGCTGGG | -0.917
6 | ACAAAGGCGGACACCTGCGTGT | -0.414
7 | TGGTAGTCGGGGTGTGTGGTGA | -0.823
8 | AGCATCGATGCCAAACACCTGC | -0.826
9 | TTCACGGGCAGCATCAGGGCGG | -0.51
10 | ATCGATGCCAAACACCTGCTGG | -0.864
11 | TACACGTCGGGGGTCTTGGGGT | -1.06
12 | AAGTCAGACACGAAGCCCCAGC | -0.91

Target: PRUNE
Experiment: as above
Conditions: shRNA

Row | Sequence | sensor-assay potency score (higher = more potent)
13 | TTCCTTGTCCACTTGCTCCCTG | 0.334
14 | TTAAATAATAAAATGTGTCTGA | -0.11
15 | TATTCGTGCTACATGAGGCTGA | 0.818
16 | TAATAGTATAACAAAATGCAAA | -1.31
17 | TTGTCTATAGATAGTCTTCTGG | -0.685
18 | TTTATGAGAACAGTATACCAGA | -0.563
